Experimental data from PubChem BioAssay AID1159580 (chemical genetic matrix, 2015).
Several values for one entry are separate records, joined by “and”; a condition that tells them apart may be missing. Identical values can stand only once. The whole screen tested about 5,500 compounds, of which about 2,000 (36%) were called active. Not shown: some 18% with an inconclusive outcome. No stated cut-off is given here; in the data, active means normalized growth mostly below about 0.91 (no sharp cut-off); inconclusive means no clear call, values can overlap the other calls; inactive means mostly above about 0.92. The list shows a part of the results.

Test: chemical genetic growth profiling, strain panel (AID 1159580);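 further: tested at 20 µM; growth read once vehicle control cultures reached saturation at 30 °C; 1 = growth at the plate median or of vehicle wells; lower values mean less growth of the strain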
Details: growth OD
[1] = S. cerevisiae deletion strains, locus YAL013W, strain DEP1, hits give low values
[2] = S. cerevisiae deletion strains, locus YBR229C, strain ROT2, hits give low values
[3] = S. cerevisiae deletion strains, locus YCL061C, strain MRC1, hits give low values
[4] = S. cerevisiae deletion strains, locus YDL101C, strain DUN1, hits give low values
[5] = S. cerevisiae deletion strains, locus YDL134C, strain PPH21, hits give low values
[6] = S. cerevisiae deletion strains, locus YDR150W, strain NUM1, hits give low values
[7] = S. cerevisiae deletion strains, locus YEL061C, strain CIN8, hits give low values
[8] = S. cerevisiae deletion strains, locus YGR078C, strain PAC10, hits give low values
[9] = S. cerevisiae deletion strains, locus YHR030C, strain SLT2, hits give low values
[10] = S. cerevisiae deletion strains, locus YHR087W, strain rtc3, hits give low values
[11] = S. cerevisiae deletion strains, locus YJR043C, strain POL32, hits give low values
[12] = S. cerevisiae deletion strains, locus YJR075W, strain HOC1, hits give low values
[13] = S. cerevisiae deletion strains, locus YLR039C, strain RIC1, hits give low values
[14] = S. cerevisiae deletion strains, locus YLR058C, strain SHM2 (second series), hits give low values
[15] = S. cerevisiae deletion strains, locus YLR085C, strain ARP6, hits give low values
[16] = S. cerevisiae deletion strains, locus YLR262C, strain YPT6, hits give low values
[17] = S. cerevisiae deletion strains, locus YML094W, strain GIM5, hits give low values
[18] = S. cerevisiae deletion strains, locus YMR219W, strain ESC1, hits give low values
[19] = S. cerevisiae deletion strains, locus YNL153C, strain GIM3, hits give low values
[20] = S. cerevisiae deletion strains, locus YNL298W, strain CLA4 (second series), hits give low values
[21] = S. cerevisiae deletion strains, locus YNL322C, strain KRE1, hits give low values
[22] = S. cerevisiae deletion strains, locus YNR030W, strain Alg12, hits give low values
[23] = S. cerevisiae deletion strains, locus YPL055C, strain LGE1, hits give low values
[24] = S. cerevisiae deletion strains, locus YPL241C, strain CIN2, hits give low values
[25] = S. cerevisiae deletion strains, locus YPR135W, strain CTF4, hits give low values

Measured: normalized growth

Cc1cc(Oc2c([N+](=O)[O-])cc(C(F)(F)F)cc2[N+](=O)[O-])c2c(Cl)ccc(C)c2n1
inactive: [3] 0.948 | [4] 0.987 | [6] 0.851 | [14] 0.951 | S. cerevisiae deletion strains, locus YLR113W, strain HOG1, hits give low values 0.655 | S. cerevisiae deletion strains, locus YNL128W, strain TEP1, hits give low values 0.957 | [19] 0.976 | [21] 0.948
active: [1] 0.667 | [2] 0.883 | [5] 0.887 | [7] 0.788 | S. cerevisiae deletion strains, locus YGR052W, strain FMP48, hits give low values 0.173 | [8] 0.913 | [9] 0.271 and 0.16 | S. cerevisiae deletion strains, locus YHR079C, strain IRE1, hits give low values 0.231 | S. cerevisiae deletion strains, locus YHR082C, strain KSP1, hits give low values 0.27 | [10] 0.834 | S. cerevisiae deletion strains, locus YJL095W, strain BCK1, hits give low values 0.363 | [11] 0.905 | S. cerevisiae deletion strains, locus YJR066W, strain TOR1, hits give low values 0.29 | [12] 0.89 | S. cerevisiae deletion strains, locus YKL171W, strain NNK1, hits give low values 0.534 | S. cerevisiae deletion strains, locus YKL190W, strain CNB1, hits give low values 0.458 | S. cerevisiae deletion strains, locus YKL203C, strain TOR2, hits give low values 0.459 | [13] 0.498 | [15] 0.372 | [16] 0.547 | [17] 0.805 | [18] 0.905 | S. cerevisiae deletion strains, locus YNL183C, strain NPR1, hits give low values 0.143 | S. cerevisiae deletion strains, locus YNL207W, strain RIO2, hits give low values 0.546 | [20] 0.668 | [22] 0.623 | S. cerevisiae deletion strains, locus YOR119C, strain RIO1, hits give low values 0.479 | S. cerevisiae deletion strains, locus YOR231W, strain MKK1, hits give low values 0.418 | [23] 0.44 | [24] 0.762 | S. cerevisiae deletion strains, locus YPL256C, strain CLN2, hits give low values 0.348 | [25] 0.451

COc1ccc(Oc2ccc(C(F)(F)F)cc2[N+](=O)[O-])cc1
active: [25] 0.624
inactive: [1] 0.986 | [2] 0.96 | [3] 0.931 | [4] 0.924 | [5] 1.03 | [6] 0.886 | [7] 1.03 | [8] 0.951 | [9] 0.927 | [10] 0.993 | S. cerevisiae deletion strains, locus YJL187C, strain SWE1, hits give low values 0.965 | [11] 0.946 | [12] 0.925 | [13] 0.901 | [14] 1.02 | [15] 0.896 | [16] 0.926 | [17] 1.06 | [18] 0.996 | S. cerevisiae deletion strains, locus YMR263W, strain SAP30, hits give low values 0.917 | S. cerevisiae deletion strains, locus YMR307W, strain GAS1, hits give low values 0.911 | [19] 0.947 | [20] 0.987 | [21] 1.01 | [22] 0.924 | [23] 0.898 | [24] 0.952 | S. cerevisiae strains, strain wild type, hits give low values 0.978
